Source: PubChem (National Center for Advancing Translational Sciences (NCATS))
HT1080 IDH1KD tx – toxicity to HT-1080 IDH1 knockdown cells (counter line). HT-1080 IDH1 knockdown viability, ATP luminescence, 48 h. AID 686971. Potency, µM (highest dose often 46.1 µM), usual class: cytotoxic. hit rate 2% among 360,000
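Assay cells: HT-1080 with IDH1 knockdown, 750 per well, RPMI/5% FBS. Exposure: 48 h at 37 °C following 2 h pre-incubation. Read: CellTiter-Glo luminescence; fitted concentration-response, curve class assigned.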
IL-1B inflam inh – inflammasome signaling inhibition, IL-1 beta readout | THP-1 LPS/ATP IL-1B secretion, AlphaLISA, 16 h; hits give low values | activity change, % at 57.5 µM | AID 743279 | hit rate 4.7% among 360,000; in the data active means activity change below about -50%; inconclusive means mostly about -30% to -49%
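Secreted IL-1B measured by AlphaLISA bead assay after 16 h compound exposure of THP-1 cells; compounds (final up to 57.5 uM) added 1 h before LPS (250 ng/mL) and ATP (1.25 mM) stimulation; lower signal means less secretion.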
TDP1 cell CPT – DT40-hTDP1 cell growth loss with CPT; chicken DT40 Tdp1-/-;hTDP1 cells + 20 nM CPT, ATP luminescence, 48 h; Potency, µM (top dose mostly 46.2 µM), actives largely listed as inhibitors; hit rate 12% among 420,000; AID 686979; further: nearly all actives have a fitted effect of over 55% in size
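Cell growth measured by CellTiter-Glo luminescence after a minimum 48 h, 37 C compound exposure with 20 nM CPT in Tdp1-knockout DT40 cells stably expressing hTDP1, seeded 400/well; qHTS titration format.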
DT40 TDP1 no CPT – qHTS for Inhibitors of human tyrosyl-DNA phosphodiesterase 1 (TDP1): qHTS in cells in absence of CPT; Potency, µM (top dose mostly 46.2 µM), usual class: inhibitors; AID 686978, 2013; DT40 Tdp1-/- hTDP1 cells, no CPT, ATP luminescence, 48 h; hit rate 15% among 420,000; further: nearly all actives have a fitted effect of over 55% in size
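Luminescent ATP content (CellTiter-Glo) served as the growth readout. Knockout chicken DT40 cells expressing human TDP1 were exposed to compounds without camptothecin for a minimum 48 hr at 37 °C.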
HT1080-NT tox – kills 2HG-producing HT-1080-NT fibrosarcoma cells; HT-1080-NT fibrosarcoma viability, CellTiter-Glo ATP luminescence, 48 h; Potency, µM (top dose mostly 46.1 µM), usual class: cytotoxic; hit rate 1.6% among 360,000; AID 686970;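 further: NT is the 2HG producing partner of a matched IDH1 knockdown line; nearly all actives have a fitted effect of over 55% in size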
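A 48-hour cytotoxicity screen used HT-1080-NT cells plated 2 hours before compound delivery. ATP-based CellTiter-Glo luminescence measured viability, normalized to DMSO and no-cell controls.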
ALOX12 inh – inhibitors of human 12S-lipoxygenase ALOX12; P18054; purified 12hLO, xylenol orange hydroperoxide absorbance; Potency, µM (top dose mostly 108 µM), hits mostly inhibitors; hit rate 1.1% among 580,000; AID 1671190
Target sequence (P18054 whole entry, looked up): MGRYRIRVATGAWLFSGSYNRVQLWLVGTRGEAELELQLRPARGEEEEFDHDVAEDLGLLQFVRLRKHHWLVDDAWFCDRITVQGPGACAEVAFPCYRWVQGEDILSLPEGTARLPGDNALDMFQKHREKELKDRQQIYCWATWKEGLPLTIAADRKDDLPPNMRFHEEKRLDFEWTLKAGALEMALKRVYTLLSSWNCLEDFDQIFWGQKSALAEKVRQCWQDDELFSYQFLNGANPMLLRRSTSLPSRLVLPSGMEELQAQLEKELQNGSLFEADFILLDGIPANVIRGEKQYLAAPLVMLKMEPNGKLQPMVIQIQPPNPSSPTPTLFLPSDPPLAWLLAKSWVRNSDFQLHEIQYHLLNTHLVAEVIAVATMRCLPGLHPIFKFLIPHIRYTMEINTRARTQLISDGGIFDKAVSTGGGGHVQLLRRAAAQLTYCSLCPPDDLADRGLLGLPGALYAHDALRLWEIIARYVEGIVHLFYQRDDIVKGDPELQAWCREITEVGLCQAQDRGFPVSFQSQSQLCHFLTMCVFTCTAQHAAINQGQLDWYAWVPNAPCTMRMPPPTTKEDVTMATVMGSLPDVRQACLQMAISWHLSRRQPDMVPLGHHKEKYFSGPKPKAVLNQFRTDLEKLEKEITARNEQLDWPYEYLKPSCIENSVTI
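Purified human 12hLO (150 nM final) in 25 mM Hepes, 0.01% Triton X-100, pH 7.0 was preincubated 15 min at room temperature with compound. Then 40 uM arachidonic acid was added, 30 min. Hydroperoxide was read by Fe-XO absorbance ratio 573/405 nm.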
Hits are given with their value. The entries come from a sample that favours hits as a whole. Unless noted, the call rests on the fitted dose curve; in most records, active means well fitted curve in the direction sought with a large enough effect; inconclusive means small, poorly fitted or top-dose-only effect, or another doubt; inactive means no such curve, though single readings can be large; an effect the other way counts as inactive or inconclusive.

What do the screens show for `CC(NC(=O)CCCCCNC(=O)N1CCn2c1nc1ccccc12)c1ccccc1` (stereo unspecified)?
HT1080 IDH1KD tx: inactive; IL-1B inflam inh: -53; TDP1 cell CPT: 15µM; DT40 TDP1 no CPT: inactive; HT1080-NT tox: inactive; ALOX12 inh: inactive

How did CCN(CC)C(=O)c1ccc(C(=O)c2c(C)cc(C)cc2C)cc1 do in these assays?
HT1080 IDH1KD tx: inactive; IL-1B inflam inh: inactive; TDP1 cell CPT: 18µM; DT40 TDP1 no CPT: 21µM; HT1080-NT tox: inactive; ALOX12 inh: inactive

What do the screens show for `O=C(CCC(=O)N1CCSc2ccccc21)NCc1cccc(Cl)c1`?
HT1080 IDH1KD tx: inactive; IL-1B inflam inh: inactive; TDP1 cell CPT: inconclusive; DT40 TDP1 no CPT: inconclusive; HT1080-NT tox: inactive; ALOX12 inh: inactive

What do the screens show for `CC1(C)Cc2c(sc3c2c(=N)n(Cc2ccco2)c(=O)n3Cc2ccccc2)CO1`?
HT1080 IDH1KD tx: inactive; IL-1B inflam inh: inactive; TDP1 cell CPT: 18µM; DT40 TDP1 no CPT: inconclusive; HT1080-NT tox: inactive; ALOX12 inh: inactive

How did Cc1ccc(C2=NC(c3ccc(F)cc3)=Nc3ccc(C)cc3N2)cc1 do in these assays?
TDP1 cell CPT: inconclusive; DT40 TDP1 no CPT: inconclusive; ALOX12 inh: inactive

Results for O=C(c1ccc(N2CCCC(O)C2)nc1)N1CCC(N2CCOCC2)CC1 (stereo unspecified) ?
ALOX12 inh: inactive

Results for CC[C@@]1(C(=O)OC)N[C@H](CN(C)C(=O)c2ccc(F)cc2)[C@@H]2C(=O)N(C)C(=O)[C@@H]21 ?
HT1080 IDH1KD tx: inactive; IL-1B inflam inh: inactive; TDP1 cell CPT: inactive; DT40 TDP1 no CPT: inactive; HT1080-NT tox: inactive; ALOX12 inh: 8.9µM

How did CC1CCN(C(=O)c2ccc3c(Cl)c4c(nc3c2)CCCC4)CC1 do in these assays?
HT1080 IDH1KD tx: inactive; IL-1B inflam inh: inactive; TDP1 cell CPT: inactive; DT40 TDP1 no CPT: inconclusive; HT1080-NT tox: inactive; ALOX12 inh: inactive

What do the screens show for `CCOC(=O)CC(NS(=O)(=O)c1cc(-c2cc(C)no2)ccc1C)c1ccc(C)cc1` (stereo unspecified)?
TDP1 cell CPT: 21µM; DT40 TDP1 no CPT: 8.2µM; ALOX12 inh: inactive

What do the screens show for `O=C(Nc1ccc2c(c1)OCCO2)c1cc2sccc2n1Cc1ccccc1`?
HT1080 IDH1KD tx: inactive; IL-1B inflam inh: inconclusive; TDP1 cell CPT: 18µM; DT40 TDP1 no CPT: inconclusive; HT1080-NT tox: inactive; ALOX12 inh: inactive

What do the screens show for `COc1cc(OC)c(N(C)C(=O)Nc2cn(CC(C)C)c(=O)c3ccccc23)cc1Cl`?
TDP1 cell CPT: 20.6µM; DT40 TDP1 no CPT: 23.1µM; ALOX12 inh: inactive

Results for O=c1[nH]c(CSc2nnc(-c3ccco3)n2C2CCCCC2)nc2ccccc12 ?
ALOX12 inh: inactive

How did COc1cc2c(cc1OC)CN(Cc1cc(=O)c(OCc3cccc(F)c3)co1)CC2 do in these assays?
ALOX12 inh: inactive

How did COc1ccccc1CNC(=O)CCC(=O)N1CCSc2nc(C)cc(C)c21 do in these assays?
ALOX12 inh: inactive

What do the screens show for `CN(C)C[C@@H]1CN(C2CCOCC2)C[C@H]1NC(=O)c1ccc2ccccc2n1`?
ALOX12 inh: inactive

What do the screens show for `Cc1cc(NC(=O)C(C)Sc2nccn2-c2cccc(F)c2)no1` (stereo unspecified)?
ALOX12 inh: inactive

Results for Cc1noc([C@@H]2CN(Cc3cccnc3)C[C@H]2CO)n1 ?
ALOX12 inh: inactive
